Pf Dd2 inh: blocks in vitro growth of P. falciparum Dd2. P. falciparum Dd2 growth, SYBR Green, 72 h. Potency, µM (highest dose often 28.9 µM), for the others: at the top dose activity, negative = inhibition, hits mostly inhibitors. 120,000 compounds, 4.3% hits. AID 1347417; active = well fitted inhibition curve with a large enough effect;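 note: plate controls were DMSO vehicle for no effect and reference drug for full effect; nearly all actives have a fitted effect of over 65% in size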
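Infected erythrocytes (Dd2, 0.3% parasitemia, 2.5% hematocrit final) are added to compound in RPMI-1640/Albumax II medium, grown 72 h at 37C in low oxygen, then lysed with saponin/Triton-X containing SYBR Green and read by fluorescence.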
* marks the source's active call; other numbers are inactive results; i = inactive; ! = not active in a repeat; [ ] = dose if it differs, or a comment. This is one part of a sample in which hits are shown more often than they occur. Potency is the fitted concentration of half-maximal effect.

SMILES	Pf Dd2 inh
Cc1noc(C)c1CN1CCc2nc(C(=O)Nc3ccccc3)oc2CC1	i
Cc1cc(C)c(CNC(=O)c2nc(-c3ccc(CO)cc3)cc3c2ccn3C)c(=O)[nH]1	-14%[44.1 µM]
COc1cccc(-c2noc(-c3ccc(-c4cn[nH]c4)nc3)n2)c1OC	-23%
O=C1Nc2ccccc2CC12CCCN2CC1CCCCC1 (configuration not stated)	7.1µM*
CN(Cc1cccn1C)Cc1cccn1C	i
COc1ccccc1C(=O)N1CCc2nc(C3CC3)nc(-c3ccc(Cl)cc3)c2C1	11µM*
CCCc1nc(C(=O)NCc2ccc(-n3ccnc3C)cc2)cs1	-25%
COc1ccc(C(=O)N2CCC3(CC2)N=C(c2cccc(Br)c2)NO3)cc1F	i
Cc1cccc(C)c1NC(=O)CCCN1C(=O)CCn2nc(-c3cn(C)c4ccccc34)cc21	44%
O=C(c1ccc2ncccc2c1)N1CCC2(CC1)Nc1ccccc1NC2=O	8%
COCC1CN(C)CC12CCN(Cc1ccc(F)cc1F)CC2 (configuration not stated)	-25%
CCOC(=O)c1c(NC(=O)C2c3ccccc3Oc3ccccc32)sc2c1CCC(CC)C2 (configuration not stated)	-3%
O=C(NC1C[C@H]2CC[C@@H](C1)N2S(=O)(=O)c1ccc(Cl)s1)c1ccncc1 (some centres not stated)	1%
Cc1ccccc1Cn1c2ccccc2c2cnn(CC(=O)NC3CCCCCC3)c(=O)c21	12%
Cc1ccc(CN2CCC3(CC2)COc2ccccc2CN3)cc1	6.3µM*
CCOc1ccc(C(=O)Nc2onc3c2CCCC3)cc1	24%
Cc1ccc(NC(=O)Cn2c(N3CCN(c4ccccc4)CC3)nc(C)cc2=O)c(C)c1	-8%
COCc1cc(=O)n(CC(=O)Nc2cccc(C)c2)c(N2CCOCC2)n1	i
C[C@@H](NCc1cccc(Cl)c1)c1onc(-c2ccc(F)cc2)c1C(=O)O	-5%[44.1 µM]
CC(=O)NCC(=O)N1CCC(Oc2ccccc2-c2nc(C3CC3)no2)C1 (configuration not stated)	26%
CCOCc1cc(CN2CCN(c3ccccc3OC)CC2)c(O)c2ncccc12	2µM*
CC(=O)Nc1ccccc1-c1nc2ccccc2n(C(C)C(=O)c2ccc(C)c(C)c2)c1=O (configuration not stated)	-11%
CNc1ccc(-c2noc([C@@H]3CCCN3Cc3cnc4ccccc4c3)n2)cn1	-24%[44.1 µM]
Cc1ccc(-c2nc(-c3nnn4c3COC(c3ccc(Cl)cc3)C4)no2)cc1F (configuration not stated)	i
Cc1cc(C)n(Cc2ccc(C(=O)N3CCCCCCNC(=O)CC3)o2)n1	-25%
SMILES	Pf Dd2 inh
COCC(=O)N1CCC2(CC1)CC(N(C(=O)c1ccccc1)C1CC1)CCO2 (configuration not stated)	-18%
O=C(Nc1ccccc1)c1ccc(Cn2ccn3nc4c(c3c2=O)CCCC4)cc1	-15%
CCOc1cc(C(=O)Nc2ccc3nc(Nc4cccc(Cl)c4)cc(C)c3c2)cc(OCC)c1OCC	2µM*
O=C(NCc1ccccc1)c1ccc(CSc2nc3cccnc3n2Cc2ccccc2F)cc1	3%
Cc1ccccc1CN1CC[C@H](c2nc3ncccc3[nH]2)C1	32µM*
COc1cccc(-c2cc(C3CCN(C(=O)Nc4cccc(SC)c4)CC3)[nH]n2)c1	-28%
O=C(NC1CCCC1)c1ccc2c(=O)n(Cc3ccccc3)c(SCc3cccc(F)c3)nc2c1	17%
C=CCNC(=O)N1CCC(O)(c2csc(CN3CCN(c4ccccn4)CC3)n2)CC1	1%
Cc1cc(C)cc(-c2ccc(CN3CCCC(c4nc5ccc(F)cc5c(=O)[nH]4)C3)cc2)c1 (configuration not stated)	10µM*!
Cc1cc(C)n(-c2nc3ccccc3nc2Nc2ccc(C(C)C)cc2)n1	-10%
COCCCN1CCC(Cn2cnc3cn(C)nc3c2=O)C1 (configuration not stated)	-1%
Cc1ccc(C)c(N2CCN(C(=O)c3noc4c3CCCCC4)CC2)c1	i
COc1ccc(Nc2nc3c(S(=O)(=O)c4ccccc4)nnn3c3ccc(Cl)cc23)cc1OC	7%
COc1cc2c(cc1OC)C(COc1ccccc1OC)N(C(=O)COc1ccc(Cl)cc1)CC2 (configuration not stated)	8.9µM*
O=C1NCCCCCN(C(=O)Cc2cccc(F)c2)[C@H]2CCC[C@@H]12	-8%
COCCN1Cc2nc(Nc3ccc(C(F)(F)F)cc3)ccc2OCC1=O	13µM*
O=C1CCN(S(=O)(=O)c2ccccc2)CCCN(C(=O)c2cc3ccccc3[nH]2)CCN1	-26%
CC(C)COc1cc(=O)n2c(c1C(=O)NCc1ccccc1F)CCCCC2	6%
Cc1ccc(CN2CCC3(CCNCC3)C2)c(Cl)c1Cl	13µM*
CN(C)CC(=O)N1Cc2ccccc2CC2(CCCCN2C)C1 (configuration not stated)	-29%
CCc1nc2c(c(-c3ccc(O)cc3)n1)CCN(Cc1ccccc1C(F)(F)F)CC2	1.8µM*
COc1cc(CN2CCC[C@H]2c2nc(-c3ccc(-c4ccncc4)nc3)no2)cc(OC)c1OC	5µM*
Cc1noc(-c2ccco2)c1C(=O)NCc1ccc(F)cc1F	i
COc1ccccc1CC(=O)N1CCCc2ncc(C(=O)Nc3cccc(C(F)(F)F)c3)cc21	4.5µM*
O=C(Nc1ccc(F)c(Cl)c1)c1cc(S(=O)(=O)N2CCCc3ccccc32)ccc1F	10µM*
SMILES	Pf Dd2 inh
COc1ccc(C(=O)N2CCC(N3CC4CC(C3)[C@H]3CCCC(=O)N3C4)CC2)c(OC)c1 (some centres not stated)	0%
CN(C(=O)c1ccc2nc(-c3ccc(F)cc3)cn2c1)C1CCOCC1	-6%
CCS(=O)(=O)Nc1ccc(C2(C(=O)NCc3ccc(C)cc3)CCC2)cc1	-8%
COc1ccc(S(=O)(=O)N2CC[C@H](CNC(C)=O)[C@H](N(C)C)C2)cc1	-7%
O=C1OCCN1C1CCN(Cc2ccc(C(F)(F)F)cc2)CC1	1%
Cc1cc(C(=O)N2CCC3(CCCN(CC4CCC4)C3=O)C2)nc(C)n1 (configuration not stated)	-17%
CCc1ccc(S(=O)(=O)N2[C@@H]3CC[C@H]2CC(NC(=O)c2ccncc2)C3)cc1 (some centres not stated)	-12%
O=C(c1ccccc1)N1CCN(c2nc3ncccc3o2)CC1	i
O=C(NCC1CC1)c1cccc(OC2CN(C3CCSCC3)C2)c1	-9%
COc1ccc(C(C)NC(=O)c2cc3c(N4CCSCC4)nc(C)cn3n2)cc1OC (configuration not stated)	i
Clc1ccc(CN2CCc3nc(Nc4ccc5c(c4)OCCO5)ncc3C2)cc1	i
CNC(=O)[C@H]1C[C@H](Oc2cccnc2)CN1S(=O)(=O)c1ccc(OC)cc1	-9%
COc1ccc(C2C=C(c3ccc(Br)cc3)Nc3nnnn32)c(OC)c1 (configuration not stated)	-30%
O=C(c1ccccc1OCC1CCCN(C2CCCC2)C1)N1CCCC1 (configuration not stated)	i
CC[C@H]1CN(C(=O)Nc2cccc(C(F)(F)F)c2)CC[C@H]1CC(=O)NCc1ccc(F)cc1	i
